Data on 14 compounds can be found in PubChem BioAssay.

Test [1] in a line: inhibitors of TNFa-induced NFkB p65 translocation, primary screen, imaging, HUVEC, MLSMR starter and 10KST1 sets (AID 438;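 active = inhibition above 20% together with a positive visual image hit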;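 also: compound added about 3h40 before a 20 min TNFalpha stimulation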;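 as to inhibition: signal is the nuclear over cytoplasmic p65 intensity ratio per well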). The following applies: HUVEC TNFa-induced p65 nuclear translocation; cell count: measured here: nuclei count (cytotoxicity indicator), at 2.08 µM; inhibition: at 2 µM, stronger effect = higher value, 0% TNFa-plus-vehicle, 100% no-TNFa wells.
Test [2] is described as follows: endothelial E-selectin expression blockers – imaging, HUVEC, immunofluorescence, MLSMR starter and 10KST1 sets, primary screen (AID 487).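 As to inhibition: signal is fraction of cell area covered by stained E-selectin grains.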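 As to nuclei count: 100% = median nuclei count of all wells on the same plate.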 Particulars: HUVEC TNFalpha-induced E-selectin immunofluorescence imaging, at 2 µM; inhibition: stronger effect = higher value; nuclei count: measured here: cell number, toxicity.
Test [3] is described as follows: Primary imaging screen for DUSP6 inhibitors that restore phospho-Erk in transfected HeLa cells, chemical complementation (AID 609;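 active = compounds giving at least 50% inhibition in the cell-based MKP-3 phosphatase rescue imaging test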;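 as to inhibition: phospho-Erk level distribution per well compared with pooled transfected vehicle control wells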). Particulars: HeLa MKP-3 transfected, phospho-Erk imaging KS statistic, at 10 µM, cells stimulated with TPA for 15 min.
Test [4] has as its target Dual specificity protein phosphatase 6 (Homo sapiens) (UniProt Q16828). The test is described as above. Particulars: HeLa MKP-3 transfected, phospho-Erk imaging KS statistic; at 10 µM; stronger effect = higher value; cells stimulated with TPA for 15 min.
Test [5] concerns the target Voltage-gated potassium channel subunit beta-2 (Rattus norvegicus) (UniProt P62483). Kind of test: inhibitors of rat Kvbeta2 reductase activity – biochemical, NADPH fluorescence, primary screen (AID 622;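 active = fluorescence slope higher than the sample average by over 3 SD, cut at about -0.22 in these data, passing the limit was not always enough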;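 also: slope of raw intensity against log time taken from 70 to 1610 s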). The following applies: recombinant KvBeta, 4-cyanobenzaldehyde reduction, at 10 µM, stronger effect = higher value.
Test [6] has the same target. Kind of test: enhancers of rat Kvbeta2 NADPH turnover – biochemical, NADPH fluorescence, primary screen (AID 623;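 active = NADPH fluorescence slope more negative than the mean of all samples by about 3 SD, 99.7% confidence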;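 also: fluorescence intensity change per second fitted from 20 to 320 s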). Particulars: Recombinant KvBeta, NADPH fluorescence decrease slope, 10 min; at 10 µM; stronger effect = lower value.
Test [7] concerns the target Alpha-2C adrenergic receptor (Homo sapiens) (UniProt P18825). Kind of test: compounds altering alpha2C-coupled GIRK flux – cell-based, HEK293 alpha2C/GIRK1/2, thallium flux, primary screen (AID 624;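 active = fluorescence slope after compound addition differing from the mean of all screened samples at 99.7% confidence, in either direction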;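 also: slope of fluorescence ratio to pre-addition baseline per second over 15 to 24 s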). Particulars: thallium flux BTC fluorescence, at 10 µM, actives lie on both sides.
Test [8] is described as follows: inhibitors of larval lipid processing in zebrafish, primary screen, whole organism, PED6 fluorescence, gall bladder and intestine (AID 686;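 active = a full or partial loss of lipid-probe fluorescence in the fish gall bladder, intestine or both, judged by eye; inactive = no fluorescence loss, or compound toxic to the fish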;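 also: larvae 5 to 7 days old with five fish per well; signal comes from phospholipase A2 cleavage of quenched PED6 carried via bile; overnight exposure to compound and PED6 before scoring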). Particulars: Zebrafish larvae PED6 lipid processing, fluorescence scoring; screened at 20 µM (by protocol).
A short description of test [9]: loss of swimming-algae plug formation – whole organism, Chlamydomonas reinhardtii, WT vs cilia-less mutant, absorbance, 96-well, primary screen (AID 463189;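 active = inhibition at or above 50% relative to wild type and mutant plate controls; inactive = inhibition below 50%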;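 also: 0% = wild type cc124 cells in DMSO and 100% = ciliumless bld1 mutant cells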). Particulars: Chlamydomonas reinhardtii gravitaxis, OD600 absorbance, 2 days; at 10 µM; stronger effect = higher value.
Where [10] appears, read: measured here: cell density z-score.
Where [11] appears, read: measured here: nuclear c-Myc green intensity z-score.
Setting [12] is: measured here: nuclear pErk red intensity z-score, stronger effect = higher value.

The structures appear in SMILES notation. The source made the active and inactive calls.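 The calls were made as follows, unless noted: active = visually confirmed hit in the image check and inhibition above 20%; inconclusive = visually confirmed hit but inhibition not above 20%; inactive = no visual hit in the image check.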

Alpha-2C adrenergic receptor (Homo sapiens), sequence (P18825 whole entry, looked up): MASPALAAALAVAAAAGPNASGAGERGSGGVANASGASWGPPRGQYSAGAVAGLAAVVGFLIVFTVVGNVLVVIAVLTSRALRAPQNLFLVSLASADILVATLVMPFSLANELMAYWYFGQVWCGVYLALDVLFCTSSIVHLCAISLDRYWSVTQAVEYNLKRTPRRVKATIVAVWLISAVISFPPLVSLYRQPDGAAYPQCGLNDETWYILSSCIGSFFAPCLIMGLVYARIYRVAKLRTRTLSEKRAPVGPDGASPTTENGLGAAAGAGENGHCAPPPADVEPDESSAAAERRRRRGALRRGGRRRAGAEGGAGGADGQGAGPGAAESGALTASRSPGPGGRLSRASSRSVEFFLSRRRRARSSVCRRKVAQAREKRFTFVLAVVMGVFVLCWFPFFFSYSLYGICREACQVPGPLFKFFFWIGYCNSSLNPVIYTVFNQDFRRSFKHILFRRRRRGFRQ
Voltage-gated potassium channel subunit beta-2 (Rattus norvegicus), sequence (P62483 whole entry, looked up): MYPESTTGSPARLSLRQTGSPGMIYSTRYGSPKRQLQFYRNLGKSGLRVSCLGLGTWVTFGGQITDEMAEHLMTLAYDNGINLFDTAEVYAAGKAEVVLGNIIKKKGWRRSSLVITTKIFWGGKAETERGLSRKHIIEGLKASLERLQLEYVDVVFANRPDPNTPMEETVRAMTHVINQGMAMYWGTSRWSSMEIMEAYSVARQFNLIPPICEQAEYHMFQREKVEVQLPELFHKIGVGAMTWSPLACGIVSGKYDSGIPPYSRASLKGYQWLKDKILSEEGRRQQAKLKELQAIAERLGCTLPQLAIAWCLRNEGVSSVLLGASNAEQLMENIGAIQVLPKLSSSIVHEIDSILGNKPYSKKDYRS
Dual specificity protein phosphatase 6 (Homo sapiens), sequence (Q16828 whole entry, looked up): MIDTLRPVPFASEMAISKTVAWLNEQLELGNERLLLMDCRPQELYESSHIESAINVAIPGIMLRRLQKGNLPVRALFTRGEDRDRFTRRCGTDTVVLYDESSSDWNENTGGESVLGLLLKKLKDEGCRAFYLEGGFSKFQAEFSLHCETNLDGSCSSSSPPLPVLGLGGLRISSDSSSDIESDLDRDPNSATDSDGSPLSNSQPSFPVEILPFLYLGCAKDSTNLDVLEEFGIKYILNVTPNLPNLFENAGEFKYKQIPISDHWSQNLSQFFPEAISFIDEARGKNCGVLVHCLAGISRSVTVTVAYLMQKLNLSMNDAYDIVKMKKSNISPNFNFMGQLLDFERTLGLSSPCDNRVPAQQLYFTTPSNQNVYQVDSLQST

In the case of `c1ccc(N2CCN(c3nc(NCc4ccco4)c4ccccc4n3)CC2)cc1`, the cell count in test [1] turned out to be 579. The inhibition (in general, the relative decrease from the control value, in per cent) is 0.1% (inactive) in [1], -25.4% (inactive) in test [2], -4.7% (inactive) in test [4] and 35.9% (inactive) in [9]. In test [2], this compound had a nuclei count of 219%. Besides, the z-score is 0.527 in [3] (setting [10]), -0.848 in test [3] (setting [11]) and 2.43 in test [3] (setting [12]). In test [5], the fluorescence slope was -0.35 (inactive). In addition, the NADPH fluorescence slope in test [6] was -2.5e-05 (inactive). The slope in test [7] was 0.00337 (inactive). Also, the outcome in test [8] was inactive.
With `CC(C)(C)C1CCC2(CC1)C(C#N)=C(SCC(=O)Nc1ccccc1)NC(=O)C2C#N` (stereo unspecified), the cell count in [1] is 390. The inhibition is -3.7% (inactive) in test [1], -138% (inactive) in test [2], 9.39% (inactive) in test [4] and 10.8% (inactive) in test [9]. Moreover, in test [2], the nuclei count is 85.7%. Also, the z-score is -1.51 in [3] (setting [10]), -1.06 in test [3] (setting [11]) and -0.683 in [3] (setting [12]). In test [5], the fluorescence slope was -0.461 (inactive). In addition, the NADPH fluorescence slope in [6] is 9.2e-06 (inactive). In addition, the slope in test [7] is 0.0063 (inactive). Besides, the outcome in [8] is “inactive; toxic”.
`Cc1nnc2n(Cc3ccccc3)c(=O)c3c4c(sc3n12)CN(Cc1ccccc1)CC4`: the cell count in test [1] was found to be 628. Moreover, the inhibition is -8.2% (inactive) in [1], 29.2% (inactive) in [2], -7.28% (inactive) in [4] and 31.3% (inactive) in test [9]. This compound also showed a nuclei count in [2] of 167%. For the same compound, the z-score in test [3] (setting [10]) was -0.0797; in test [3] (setting [11]), 0.579; in test [3] (setting [12]), 0.467. The fluorescence slope in test [5] was -0.423 (inactive). Further, the NADPH fluorescence slope in [6] was -5e-05 (inactive). In test [7], the slope is 0.00348 (inactive). For the same compound, in [8], the compound was called inactive.
On to `O=C(c1ccc(=O)oc1)N1CCN(c2ccc(F)cc2)CC1`, for which, in test [1], the cell count was determined as 328. In addition, the inhibition is -4.5% (inactive) in [1], -1.9% (inactive) in [2], 17.4% (inactive) in test [4] and 31% (inactive) in [9]. This compound also displayed a nuclei count in test [2] of 95.2%. Also, the z-score is -0.519 in test [3] (setting [10]), -0.0445 in test [3] (setting [11]) and 0.228 in [3] (setting [12]). Also, the fluorescence slope in test [5] is -0.364 (inactive). For the same compound, in test [6], the NADPH fluorescence slope was -4.3e-05 (inactive). The slope in test [7] was 0.00509 (inactive). The call in test [8] was inactive.
As to `Cc1cc(=O)oc(C)c1C(=O)Nc1cccc2nonc12`, the cell count in [1] was 404. For the same compound, the inhibition is -0.5% (inactive) in [1], -61.8% (inactive) in [2], -4.7% (inactive) in [4] and -5.97% (inactive) in test [9]. In addition, the nuclei count in [2] was found to be 132%. Besides, the z-score in test [3] (setting [10]) was 1.68; in test [3] (setting [11]), -1.68; in [3] (setting [12]), -0.173. Besides, in [5], the fluorescence slope is -0.297 (inactive). In addition, the NADPH fluorescence slope in [6] was -2.7e-05 (inactive). In [7], the slope was 0.00487 (inactive). For the same compound, the result in test [8] was inactive.
With `c1cncc(Oc2cccc(Oc3cccnc3)c2)c1`, the cell count in test [1] was found to be 388. In addition, the inhibition in test [1] was -2.6% (inactive); in test [2], -116% (inactive); in [4], -2.07% (inactive); in test [9], -16% (inactive). In test [2], this compound showed a nuclei count of 133%. Moreover, the figures for the z-score in test [3] (setting [10]), in test [3] (setting [11]) and in test [3] (setting [12]) were -0.336, 0.96 and -0.973, respectively. For the same compound, the fluorescence slope in [5] is -0.426 (inactive). Further, the NADPH fluorescence slope in [6] is -1.4e-05 (inactive). Moreover, the slope in [7] was 0.00527 (inactive). Further, the compound was called inactive in [8].
Consider `CCOC(=O)C1=C(c2ccccc2)NC(SCC(=O)Nc2ccccc2C)=C(C#N)C1c1ccco1` (stereo unspecified), for which, in test [1], the cell count was 433. The inhibition in test [1] was -4.2% (inactive); in test [2], -136% (inactive); in test [4] it was -0.159% (inactive); in test [9] it was 0.63% (inactive). Also, the nuclei count in test [2] stood at 166%. Also, the z-score in [3] (setting [10]) is -0.18; in test [3] (setting [11]) it was -0.317; in test [3] (setting [12]) it was -0.0556. In test [5], the fluorescence slope is -0.408 (inactive). Further, in test [6], the NADPH fluorescence slope is -6.1e-05 (inactive). Further, in [7], the slope is 0.0072 (inactive). The outcome in test [8] was inactive.
For the compound `Cc1cccn2c(=O)c3cc(C#N)c(=N)n(Cc4ccncc4)c3nc12`, in test [1], the cell count turned out to be 604. Also, the inhibition in [1] was -18.3% (inactive); in test [2], -96.5% (inactive); in [4] it was -4.27% (inactive); in test [9], -9.33% (inactive). This compound gave a nuclei count in [2] of 165%. Besides, the z-score is 0.463 in [3] (setting [10]), -1.24 in test [3] (setting [11]) and 0.303 in [3] (setting [12]). The fluorescence slope in test [5] is -0.479 (inactive). The NADPH fluorescence slope in test [6] is -4.2e-05 (inactive). In addition, the slope in test [7] was 0.00367 (inactive). In addition, the compound was classed as inactive in test [8].
On to `c1ccc(-c2nnc3n2N=C(c2ccc4c(c2)OCO4)CS3)nc1`, for which the cell count in [1] was determined as 626. Also, the inhibition was -5% (inactive) in [1], -177% (inactive) in [2], -11.5% (inactive) in [4] and -7.21% (inactive) in [9]. The compound also gave a nuclei count in [2] of 144%. Besides, the figures for the z-score in [3] (setting [10]), in test [3] (setting [11]) and in [3] (setting [12]) were 0.439, 0.912 and 0.545, respectively. Further, in [5], the fluorescence slope was -0.406 (inactive). Moreover, the NADPH fluorescence slope in [6] is -0.000131 (inactive). The slope in [7] is 0.00609 (inactive). The result in test [8] was inactive.
For `CCCOC(=O)C1[C@H]2C(=O)N(Cc3ccco3)C[C@]23C=C[C@H]1O3` (stereo partly specified), in test [1], the cell count turned out to be 337. The inhibition in [1] is -2.3% (inactive); in test [2], -90.3% (inactive); in test [4], -7.01% (inactive); in test [9], 1.77% (inactive). This compound also had a nuclei count in test [2] of 155%. Moreover, the z-score in [3] (setting [10]) is -0.841; in test [3] (setting [11]), 0.28; in [3] (setting [12]) it was -0.596. Moreover, the fluorescence slope in test [5] is -0.424 (inactive). For the same compound, the NADPH fluorescence slope in test [6] is -0.000134 (inactive). The slope in test [7] is 0.00455 (inactive).
As for `COc1ccccc1N1C(=O)C2ON(c3ccccc3)C(c3ccc(N(C)C)cc3)C2C1=O` (stereo unspecified), in test [1], the cell count amounted to 575. Besides, the inhibition was -8.3% (inactive) in test [1], -66.7% (inactive) in [2], -15% (inactive) in [4] and 9.55% (inactive) in test [9]. The same compound came in with a nuclei count in test [2] of 170%. Moreover, the z-score in [3] (setting [10]) is -2.24; in [3] (setting [11]), 0.301; in test [3] (setting [12]), 1.93. In test [5], the fluorescence slope is -0.503 (inactive). Also, in [6], the NADPH fluorescence slope was -3e-05 (inactive). Moreover, the slope in [7] was 0.00352 (inactive). Further, in test [8], the outcome was inactive.
Take `CN1c2ccccc2N(C)C1c1c(O)ccc2ccccc12`: the cell count in [1] came out at 340. Further, the inhibition in [1] was -22% (inactive); in test [2], -387% (inactive); in test [4], -2.07% (inactive); in test [9], 1.66% (inactive). The nuclei count in test [2] turned out to be 180%. Besides, the z-score in test [3] (setting [10]) is 0.38; in [3] (setting [11]) it was -1.52; in [3] (setting [12]) it was 0.412. In addition, the fluorescence slope in [5] was -0.407 (inactive). In addition, the NADPH fluorescence slope in test [6] was -4.1e-05 (inactive). Also, in [7], the slope is 0.00586 (inactive). Moreover, the outcome in test [8] was inactive.
On to `Nc1nnnn1CC(=O)OCc1cccc(Br)c1`, for which, in test [1], the cell count was found to be 351. Also, the inhibition is -7.3% (inactive) in [1], -43.6% (inactive) in test [2], 1.42% (inactive) in [4] and -1.03% (inactive) in test [9]. Further, the nuclei count in test [2] was determined as 167%. The z-score was 0.909 in [3] (setting [10]), -0.848 in test [3] (setting [11]) and 1.13 in test [3] (setting [12]). Further, the fluorescence slope in [5] is -0.446 (inactive). Also, in test [6], the NADPH fluorescence slope was -0.000151 (inactive). In addition, in test [7], the slope was 0.00561 (inactive). Besides, the result in test [8] was inactive.
In the case of `COc1ccc(-c2c3c([nH]c(=S)c2C#N)CCC3)cc1`, the cell count in test [1] turned out to be 527. For the same compound, the inhibition in [1] was -5.1% (inactive); in test [2], -113% (inactive); in test [4], 2.46% (inactive); in test [9], -1.44% (inactive). This compound yielded a nuclei count in test [2] of 192%. For the same compound, the z-score in test [3] (setting [10]) is -0.0351; in [3] (setting [11]) it was 1.87; in [3] (setting [12]), 0.16. In addition, in [5], the fluorescence slope is -0.314 (inactive). For the same compound, the NADPH fluorescence slope in [6] was -4.4e-06 (inactive). For the same compound, in test [7], the slope was 0.00379 (inactive). For the same compound, the result in [8] was inactive.
